Screening results (PubChem BioAssay)
In the library only some 22% were active in any assay of this set; here they are far more common.
CYP2C9 inhib – blocks human cytochrome P450 2C9. P11712. CYP2C9 Supersomes, luciferin-H conversion, luminescence. inhibition, % at 5 µM. hit rate 20% among 96,000;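 active = blocking of liver enzyme CYP2C9 beyond about 50% at 5 µM, limit read from the data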
Target sequence (P11712 whole entry, looked up): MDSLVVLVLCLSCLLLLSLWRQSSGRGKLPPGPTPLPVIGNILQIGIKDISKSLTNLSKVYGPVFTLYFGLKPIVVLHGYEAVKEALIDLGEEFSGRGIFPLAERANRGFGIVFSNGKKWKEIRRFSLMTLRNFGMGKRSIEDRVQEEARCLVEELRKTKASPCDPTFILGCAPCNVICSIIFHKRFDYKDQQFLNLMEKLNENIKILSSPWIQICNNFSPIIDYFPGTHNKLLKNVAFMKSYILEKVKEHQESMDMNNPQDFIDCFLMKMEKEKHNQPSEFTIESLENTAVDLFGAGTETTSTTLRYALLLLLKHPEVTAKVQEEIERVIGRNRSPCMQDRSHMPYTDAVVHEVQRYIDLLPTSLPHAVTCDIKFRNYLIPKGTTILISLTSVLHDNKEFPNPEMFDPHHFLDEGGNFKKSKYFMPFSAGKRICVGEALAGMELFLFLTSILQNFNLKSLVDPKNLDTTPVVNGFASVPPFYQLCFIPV
CYP2C19 inh – blocks human cytochrome P450 2C19; hit rate 21% among 96,000; P33261; inhibition, % at 5 µM; AID 778; CYP2C19 Supersomes, luciferin-H EGE luminescence, 30 min;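 active = CYP2C19 inhibition above a set limit at 5 µM in the primary screen, cut at about 50% in these data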
CYP2C19 activ – cytochrome P450 2C19 (human) activation; 96,000 tested, under 10 active; P33261; recombinant CYP2C19, luciferin-H EGE luminescence; hits give high values; 0 = fully inhibited enzyme, 1 = untreated enzyme; activation factor at 5 µM;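 active = activation factor of at least 2 at 5 µM in the primary screen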
Measles CPE – protection of cells from measles virus | Measles virus-infected cells, CPE protection, absorbance | protection (pct of control), % at 4 µM | hit rate 1.5% among 140,000 | AID 841; in the data active = protection mostly above about 24%, no sharp cut-off; inactive = mostly below about 26%
CYP2C9 act – CYP2C9 (human) activation | recombinant CYP2C9, luciferin-H conversion, luminescence; hits give high values; factor 1 = untreated enzyme, 0 = blocked | activation factor at 5 µM | hit rate 1.4% among 96,000 | P11712;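 active = activation factor of 2 or more for CYP2C9 at a 5 µM dose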
Hits are given with their value; . = inactive; / = no result shown.

SMILES	CYP2C9 inhib	CYP2C19 inh	CYP2C19 activ	Measles CPE	CYP2C9 act
COc1cc(C(=O)Nc2cccc(-c3nc4ncccc4o3)c2C)cc(OC)c1OC	.	.	.	.	.
Cc1ccc(C(=O)Nc2ccccc2-c2ccccc2)cc1[N+](=O)[O-]	50.1	.	.	.	.
COc1ccccc1NS(=O)(=O)c1ccc(O)c(C(N)=O)c1	.	100.0	.	.	.
O=C(Nc1ccccc1N1CCOCC1)c1cccc([N+](=O)[O-])c1	/	/	/	.	/
CC(C)(C)c1ccc(C(=O)CC(=O)c2cc(Cl)ccc2O)cc1	60	57	.	.	.
CCn1c(=O)c2cc(C(=O)Nc3cc(C)on3)sc2c2ccccc21	.	.	.	.	2.1
COc1cc(NS(=O)(=O)c2ccc(Cl)cc2)c(C(=O)O)cc1OC	/	/	/	.	/
CCCc1cc(C(=O)NCc2cccnc2)no1	.	59.3	.	.	.
Cc1ccc(O)c(-c2cc(C(F)(F)C(F)F)nc(-c3ccccc3)n2)c1	.	.	.	.	.
COc1ccc(Sc2cnn(-c3ccccc3)c(=O)c2Cl)cc1	85.2	.	.	.	.
CCCN(CCC)CCCNS(=O)(=O)c1cc(Br)cc2c1N(C(C)=O)CC2	.	.	.	.	.
CCC(=O)NC(=S)Nc1cccc(NC(=O)c2ccc(Cl)cc2Cl)c1	.	.	.	.	.
CCSc1nc2ccccc2n1CCC(=O)O	.	.	.	.	.
Cc1ccc(NS(=O)(=O)c2cc(C(=O)O)ccc2Cl)c(C)c1	/	/	/	.	/
O=C(O)c1ccc(CNc2ccccc2C(=O)O)cc1	.	.	.	.	.
CCOC(=O)N1CCC(N2CCN(S(=O)(=O)c3ccc4ccccc4c3)CC2)CC1	.	.	.	.	2.2
O=C1CCCC2=C1C(O)(C(F)(F)F)C(=O)N2Cc1ccccc1 (configuration not stated)	/	/	/	.	/
CCC(=O)Nc1ccc(C(=O)CSc2nc3ccccc3cc2CC)cc1	88	.	.	.	.
Cc1ccc(S(=O)(=O)Cc2ccc(C(=O)N3CCN(c4ccccn4)CC3)o2)cc1	70	.	.	.	.
COc1ccc(N(CC(=O)Nc2cc(C)ccc2C)S(=O)(=O)c2c(C)nn(C)c2C)cc1	.	55	.	.	.
O=C1[C@@H]2[C@@H]3C[C@@H]([C@H]4ON=C(c5ccc(Cl)cc5)[C@@H]34)[C@@H]2C(=O)N1c1ccc2c(c1)OCO2	/	/	/	.	/
COC(=O)c1ccccc1S(=O)(=O)N1Cc2cc([N+](=O)[O-])ccc2Oc2ccccc21	62	100	.	.	.
CC(=O)Nc1ccc(S(=O)(=O)NCc2ccc(C(=O)NCc3ccc(Cl)cc3)cc2)cc1	.	.	.	.	.
O=C(N=c1nc2ccccn2s1)c1ccccc1	.	76	.	/	.
O=C(COC(=O)c1cccnc1)Nc1cccc(Cl)c1	69.1	85.7	.	.	.
SMILES	CYP2C9 inhib	CYP2C19 inh	CYP2C19 activ	Measles CPE	CYP2C9 act
Cc1nc(NC(=O)C2CC2)sc1C	/	/	/	.	/
Nc1c(N(CCO)C(=O)COc2ccc(Cl)cc2)c(=O)[nH]c(=O)n1Cc1ccccc1	/	/	/	.	/
CCn1c2ccccc2c2nnc(SCC(=O)Nc3c(C)n(C)n(-c4ccccc4)c3=O)nc21	.	.	.	.	.
CC1(C)NC(=O)N(c2ccccc2Cl)C1(C)NO (configuration not stated)	.	.	.	.	.
Cc1ccsc1C(=O)OCC(=O)Nc1c(C)n(C)n(-c2ccccc2)c1=O	/	/	/	.	/
N#C/C(=C\N1CCN(Cc2ccc3c(c2)OCO3)CC1)c1nc2ccccc2s1	.	89	.	.	.
COC(=O)[C@H](CCSC)NC(=O)NC1CCN(Cc2ccccc2)CC1	.	.	.	.	.
CC(C)Oc1ccccc1OCCN(C)C	/	/	/	.	/
CCCOc1ccc(CC(=O)NCc2ccco2)cc1OC	.	63	.	.	.
CCOC(=O)CN1C=C(c2ccc3ccccc3n2)C(C[N+](=O)[O-])c2ccccc21 (configuration not stated)	92	72	.	.	.
Cc1ccc(CN(Cc2cc3cc4c(cc3[nH]c2=O)OCCO4)Cc2nnnn2Cc2ccco2)cc1	96	88	.	.	.
O=C(c1cc(-c2ccccc2O)on1)N1CCc2ccccc2C1	.	.	.	.	.
CCN(CC)C(=O)CSc1nc2ccccc2c(=O)n1-c1ccccc1OC	53	.	.	.	.
COC(=O)C1=NN(C(=O)c2ccc(C)cc2)C(O)(c2ccc(Cl)cc2)C1 (configuration not stated)	.	.	.	.	.
COc1ccc(S(=O)(=O)N(CCc2ccccc2)CC(=O)O)cc1C	73.0	61.9	.	.	.
C=CCNc1ncnc2c1cnn2-c1cccc(C)c1	73	66	.	.	.
CCn1c(SCC(=O)N2CCCC2)nc2c1c(=O)n(C)c(=O)n2C	.	.	.	.	.
O=C(COC(=O)c1ccco1)NCc1ccco1	.	.	.	.	.
O=C(CSc1nnc(C2CC2)n1Cc1ccccc1)c1cc2ccccc2o1	88	93	.	.	.
COc1ccc(C(C)(C)C)cc1NC(=O)c1cncc(Br)c1	.	.	.	.	.
CCOC(=O)C/C(C)=N/NC(=O)COc1ccccc1C	/	/	/	.	/
O=C(N/N=C/c1ccccc1)c1ccc(N2CCOCC2)c([N+](=O)[O-])c1	/	/	/	20.2	/
Cc1cccc(CC(=O)Nc2cc(=O)n(C)c(=O)n2C)c1	.	.	.	.	.
Cc1cc(N2CCC(C(=O)Nc3ccc(F)cc3)CC2)nc(-c2ccccc2)n1	62.3	81.9	.	.	.
CCC(CC)c1nnc(NC(=O)C2CC(=O)N(c3ccc4c(c3)OCCO4)C2)s1 (configuration not stated)	/	/	/	.	/
SMILES	CYP2C9 inhib	CYP2C19 inh	CYP2C19 activ	Measles CPE	CYP2C9 act
Cc1nn(-c2ccccc2)c(Cl)c1C(=O)NCC(C)C	63	69	.	.	.
COc1ccc2c(c1O)Cc1ccccc1C2=O	/	/	/	.	/
Oc1ccc(/C=N/NC(=S)Nc2cccnc2)c(O)c1	/	/	/	.	/
CCN(c1ccc(NC(=O)COC(=O)c2ccc(C)c(S(=O)(=O)N3CCOCC3)c2)cc1)C(C)C	.	.	.	.	.
COC(=O)c1ccc(Oc2ccc(C(C)(C)C)cc2)c([N+](=O)[O-])c1	60	.	.	.	.
Clc1ccc(OCc2nnc(SCc3nnc(-c4ccccc4)o3)o2)c(Cl)c1	.	92	.	.	.
CC(C)C(=O)NC(C)C(c1cccs1)N1CCOCC1 (configuration not stated)	.	.	.	.	.
C/C(Cl)=C\Cn1c(NCCCn2ccnc2)nc2c1c(=O)n(C)c(=O)n2C	100	77	.	.	.
CC(C)(C)n1cnc2cc(NS(=O)(=O)c3ccccc3)ccc21	.	79	.	.	.
Cc1ccc2cc(CCNC(=O)c3ccc4c(c3)OCO4)c(=O)[nH]c2c1C	60	.	.	.	.
Cc1cc(NC(=O)c2ccc(N(C)S(=O)(=O)c3ccccc3)cc2)no1	.	.	.	.	.
COc1ccc(S(=O)(=O)N2CCOCC2)cc1C(C)C	.	.	.	.	.
COc1cc(N=c2ssnc2Cl)c(OC)cc1Cl	77.8	.	.	.	.
